# Results from PubChem BioAssay (Tox21).
# Records with an inconclusive call do not appear. A call without a number means that no potency is given here. Unmarked numbers belong to inactive results. Active and inactive are the calls of the source. Calls come from the whole dose curve.
# Molecular target: 5-hydroxytryptamine receptor 2A (Homo sapiens) (UniProt P28223)
# Test: 5-hydroxytryptamine receptor 2A (HTR2A) small molecule agonists, cell-based qHTS assay (AID 1963587); note: nearly all actives have a fitted effect of over 30% in size
# Conditions: HTR2A-CHO cells, calcium flux fluorescence, agonist mode; series mostly up to 76.8 µM; activation: at the top concentration
# Source text: National Center for Advancing Translational Sciences [NCATS]
# Division of Preclinical Innovation [DPI]
# U.S. Environmental Protection Agency [EPA]
# National Institutes of Environmental Health Sciences [NIEHS]
# National Toxicology Program [NTP]
# U.S. Food and Drug Administration [FDA]
# The HTR2A receptor is a subtype of the 5-HT2 receptor that belongs to the serotonin receptor family and is a G protein-coupled receptor (GPCR). The HTR2A-CHO cell line stably expressing human 5-hydroxytryptamine receptor 2A (HTR2A) can be used for screening agonists of interactions between 5-HT2 and its ligands. The HTR2A-CHO calcium flux assay is a homogeneous fluorescence-based assay for detecting the intracellular calcium level using FDSS kinetic plate reader system.
# HTR2A-CHO cells were dispensed at 2000 cells/3uL/well in 1536-well black-clear bottom plates using a Multidrop Dispenser. After the assay plates were incubated at a 37 C/5% CO2 incubator for 18 h, 3 uL of Dye Loading Buffer was transferred to the assay plate by a Flying Reagent Dispenser. The assay plates were incubated at 37 C for 1h. For agonist mode, 23 nL of compounds dissolved in DMSO, positive controls or DMSO only was transferred to the assay plate by a pin tool. The fluorescence intensity in the plates was measured using FDSS 7000EX kinetic plate reader for 2 min at 1 sec intervals.
# Sequence of 5-hydroxytryptamine receptor 2A (Homo sapiens) (P28223 whole entry, looked up): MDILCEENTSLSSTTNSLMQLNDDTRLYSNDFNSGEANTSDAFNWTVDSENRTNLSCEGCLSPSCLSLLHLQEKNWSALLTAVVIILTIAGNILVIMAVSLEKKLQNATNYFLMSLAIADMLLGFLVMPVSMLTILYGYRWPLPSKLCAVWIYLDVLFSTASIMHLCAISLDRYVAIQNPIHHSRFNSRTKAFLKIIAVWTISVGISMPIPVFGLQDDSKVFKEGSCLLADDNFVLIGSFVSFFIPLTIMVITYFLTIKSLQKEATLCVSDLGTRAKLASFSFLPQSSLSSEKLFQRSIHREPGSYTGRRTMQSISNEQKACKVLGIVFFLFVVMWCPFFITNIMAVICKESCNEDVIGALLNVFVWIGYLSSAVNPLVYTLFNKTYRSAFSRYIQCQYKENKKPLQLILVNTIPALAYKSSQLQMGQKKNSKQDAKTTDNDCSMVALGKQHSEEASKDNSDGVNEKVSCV
SMILES,Potency,activation
COCC(=O)N(c1c(C)cccc1C)C(C)C(=O)OC (stereo not given),inactive,–
NC1(c2ccccc2)CCCCC1,–,19.5%
C1CC2OC2CC1C1CO1 (stereo not given),inactive,–
O=P(OCCCl)(OCCCl)OCCCl,inactive,–
Cc1cc(N=Nc2ccccc2C)ccc1N,–,17.1%
NC(=O)CCl,–,-0.0347%
CCCCOCCOC(C)=O,inactive,–
C=CC#N,inactive,–
CCC[N+](=O)[O-],inactive,–
O=S(=O)(c1ccccc1)c1ccccc1,–,-0.0701%
CCCCC(CC)C(=O)Cl (stereo not given),inactive,–
COC[C@@H](NC(C)=O)C(=O)NCc1ccccc1,–,2.1% [at 35.6 µM]
C1CS1,–,0.876%
Oc1ccc(-c2ccccc2)cc1,inactive,–
Nc1ccc(Oc2ccc(N)cc2)cc1,inactive,–
O=P(OCC(Br)CBr)(OCC(Br)CBr)OCC(Br)CBr (stereo not given),inactive,–
COc1ccc(CO)cc1,inactive,–
CC(C)(C)C(=O)Cl,–,6.82%
CSc1nnc(C(C)(C)C)c(=O)n1N,inactive,–
O=c1nc(O)n(Cl)c(=O)n1Cl,inactive,–

SMILES,Potency,activation
C#CCOS(=O)OC1CCCCC1Oc1ccc(C(C)(C)C)cc1 (stereo not given),inactive,–
S=c1[nH]c2ccccc2[nH]1,inactive,–
[O]=[Cr](=[O])([OH])[O][Cr](=[O])(=[O])[OH],inactive,–
COC(=O)c1ccccc1CS(=O)(=O)NC(=O)Nc1nc(OC)cc(OC)n1,–,-1.75%
CCOC(=O)Nc1cccc(OC(=O)Nc2ccccc2)c1,–,-2.11%
Cc1ccccc1CCl,–,1.74%
CN(C)[C@@H]1C(=O)C(C(N)=O)=C(O)[C@@]2(O)C(=O)C3=C(O)c4c(O)cccc4[C@@](C)(O)[C@H]3C[C@@H]12,inactive,–
CC(C)NC(=O)N1CC(=O)N(c2cc(Cl)cc(Cl)c2)C1=O,inactive,–
COc1cc2c(cc1OC)[C@@]13CCN4CC5=CCO[C@H]6CC(=O)N2[C@H]1[C@H]6[C@H]5C[C@H]43,–,-0.405%
O=c1n(Cl)c(=O)n(Cl)c(=O)n1Cl,inactive,–
Cc1ccc(C(=O)Cl)cc1,–,-1.48%
CCN(CC)Cc1nccn1-c1ccc([N+](=O)[O-])cc1C(=O)c1ccccc1Cl,–,-9.45% [at 35.6 µM]
CCCCCc1cc(O)cc(O)c1,inactive,–
Cl/C=C/Cl,inactive,–
CCCCOC(=O)c1ccccc1C(=O)O,–,-0.0865%
NC(=S)Nc1ccccc1,inactive,–
Cc1ccccc1O,inactive,–
O=[N+]([O-])c1ccc(Cl)cc1,inactive,–
O=S(=O)(O)OOS(=O)(=O)O,inactive,–
O=C(O)C(F)(F)C(F)(F)C(F)(F)C(F)(F)C(F)(F)C(F)(F)C(F)(F)C(F)(F)F,–,-0.518%
